Shiga inhibitor: A qHTS for Small Molecule Inhibitors of Shiga Toxin. Vero cells, Shiga toxin protein synthesis inhibition reporter. inhibition, % at 38.7 µM. hit rate 9.2% among 290,000. AID 2315, 2010; in the data active = inhibition mostly above about 28%, no sharp cut-off; inactive = mostly below about 43%; also: 0% is about no effect
Pf growth 96h: Primary qHTS for delayed death inhibitors of the malarial parasite plastid, 96 hour incubation | P. falciparum luciferase reporter growth, 96 h | Potency, µM (top dose mostly 28.7 µM), without a hit: top-dose activity change, negative = inhibition, usual class: inhibitors | hit rate 6.9% among 320,000; also: potency is read from the fitted curve at half-maximal effect; % is scaled to controls: 0 for no effect and ±100 for the full control effect
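P. falciparum expressing integrated firefly luciferase, in erythrocytes at 2% hematocrit, 0.05% parasitemia, incubated with compounds 96 h at 37 C, 5% CO2. Growth inhibition read as loss of luminescence; two-generation exposure targets delayed-death apicoplast inhibitors.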
AMA1 RON2 block: qHTS for Inhibitors of AMA1-RON; Towards Development of Antimalarial Drug Lead: Primary Screen. Plasmodium falciparum AMA1 (3D7) - RON2 peptide interaction. AlphaScreen AMA1-biotinylated RON2 peptide binding. Potency, µM (doses to about 58.2 µM), for inactives: top-dose activity change, negative = inhibition, most hits filed as inhibitors. hit rate 0.2% among 360,000;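 also: potency is read from the fitted curve at half-maximal effect; 0% = vehicle wells and -100% = peptide control; nearly all actives have a fitted effect of over 45% in size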
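AMA1 (3D7) with his tag at 25 nM final met compounds first, then biotinylated RON2 peptide at 25 nM; detection used donor plus acceptor beads, 10 µg/mL apiece, read by AlphaScreen after 30 min at room temperature.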
HCV inhibitor: qHTS Assay for Inhibitors of Hepatitis C Virus (HCV); Huh7.5.1 HCVcc-Cre infection, luciferase reporter, 44 h; Potency, µM (titrated, usually from 41.8 µM), for inactives: at the highest dose activity change, negative = inhibition, actives largely listed as inhibitors; hit rate 3.4% among 340,000; AID 651820, 2012; also: potency is read from the fitted curve at half-maximal effect; % is scaled to controls: 0 for no effect and ±100 for the full control effect
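1,000 cells/well; 4 h culture; + compound; + HCVcc-Cre (~0.5 moi); 44 h; luciferase substrate, RT 15 min; read 15 sec.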
Pf growth 48h: Primary qHTS for delayed death inhibitors of the malarial parasite plastid, 48 hour incubation | hit rate 5.9% among 310,000 | AID 504832, 2011 | Potency, µM (highest dose often 28.7 µM), inactives show at the highest dose activity change, negative = inhibition, usual class: inhibitors | P. falciparum luciferase growth in erythrocytes, 48 h; also: potency is read from the fitted curve at half-maximal effect; % is scaled to controls: 0 for no effect and ±100 for the full control effect
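Parasite viability was followed by luminescence of a genomically integrated firefly luciferase. Cultures held 0.1% parasitemia at 2% hematocrit (final), incubated under 5% CO2 at 37 C.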
Cycloheximide cs: Cycloheximide Counterscreen for Small Molecule Inhibitors of Shiga Toxin. cell reporter, cycloheximide protein synthesis inhibition counterscreen. AID 2314, 2010. hit rate 12% among 300,000. max response, %; in the data active = max response mostly above about 13%, no sharp cut-off; inactive = mostly below about 14%; also: read at 38.3 µM for the half of the compounds with a filed dose; 0% is about no effect
The depositor's hits bear a star; [ ] = dose if it differs, or a comment. The list is not random: actives were taken first. Their share in the collection is about 21%. Unless noted, calls follow the shape of the dose curve; as a rule, active = well fitted curve in the direction sought with a large enough effect; inconclusive = small, poorly fitted or top-dose-only effect, or another doubt; inactive = no such curve, though single readings can be large; an effect the other way counts as inactive or inconclusive.

`O=C(O)COC(=O)Cc1ccccc1Nc1c(Cl)cccc1Cl` gave Shiga inhibitor -4, Pf growth 96h inconclusive, AMA1 RON2 block -2%, HCV inhibitor -1%, Pf growth 48h inconclusive and Cycloheximide cs -3.
`Oc1c(Cl)cc(Cl)cc1CN1CCN(Cc2ccccc2)CC1` gave Shiga inhibitor 28, Pf growth 96h 0.74µM*, AMA1 RON2 block -19%, HCV inhibitor 3%, Pf growth 48h 1.2µM* and Cycloheximide cs 20*.
For Cc1cc(NC(=O)C(C)SCC(=O)Nc2ccccc2C(C)(C)C)no1 (centres undefined) the results were Pf growth 96h 15µM*, AMA1 RON2 block 15%, HCV inhibitor -5% and Pf growth 48h 13µM*.
CCOC(=O)C(=CNc1ccc(Oc2cncc(Cl)c2)nc1)C(=O)OCC was read as Shiga inhibitor -9, Pf growth 96h -1%, AMA1 RON2 block -8%, HCV inhibitor inconclusive, Pf growth 48h -7% and Cycloheximide cs -2.
For O=C(Nc1ccc(-c2csc(Nc3ccccc3)n2)cc1)c1cc([N+](=O)[O-])cc(C(F)(F)F)c1 the results were Shiga inhibitor -4, Pf growth 96h 0.47µM*, AMA1 RON2 block -9%, HCV inhibitor inconclusive, Pf growth 48h 0.59µM* and Cycloheximide cs 1.
`O=C(COc1ccc(C2SCCS2)cc1)NNC(=O)C(Cl)Cl` gave Shiga inhibitor 48, Pf growth 96h 72%, AMA1 RON2 block 73%, HCV inhibitor -3%, Pf growth 48h 39% and Cycloheximide cs 22*.
Screening COC(=O)c1ccc(NC(c2ccc(Cl)cc2)P(=O)(OC)OC)cc1 (centres undefined) returned Shiga inhibitor 20, Pf growth 96h 5%, AMA1 RON2 block -1%[11.6 µM], HCV inhibitor -4%, Pf growth 48h 20% and Cycloheximide cs 32*.
`c1ccc(C2(N3CCCC3)CCCCC2)cc1` gave Pf growth 96h 13µM* and Pf growth 48h 15µM*.
Screening O=C(Nc1ccc(N2CCOCC2)cc1)c1csc([C@@H]2C[C@H](O)[C@@H](CO)O2)n1 returned AMA1 RON2 block 3%.
Screening Cc1occc1-c1nnc(SCC(=O)NCCc2ccccc2)o1 returned Shiga inhibitor 19, Pf growth 96h 37%, AMA1 RON2 block -14%, HCV inhibitor 3%, Pf growth 48h 251% and Cycloheximide cs 8.
For CCC1Oc2ccccc2N(CC(=O)NC2CCCCC2C)C1=O (centres undefined) the results were Shiga inhibitor 16, Pf growth 96h -7%, AMA1 RON2 block 6%, HCV inhibitor 1%, Pf growth 48h -1% and Cycloheximide cs 2.
CCOC(=O)C1=C(C)NC(SCC(=O)Nc2cc(C)on2)=C(C#N)C1c1cccs1 (centres undefined) was read as Shiga inhibitor -14, Pf growth 96h inconclusive, AMA1 RON2 block -3%, HCV inhibitor 10µM*, Pf growth 48h 10µM* and Cycloheximide cs -3.
`C=CCn1c(SCC(=O)Nc2ccc3c(c2)OCCO3)nnc1-c1ccccn1` gave Shiga inhibitor 27, Pf growth 96h 0%, AMA1 RON2 block -21%, HCV inhibitor -2%, Pf growth 48h 9% and Cycloheximide cs -2.
For CCCCNC(=O)c1ccc2nc(CC)c(N(CC)CCN(C)C)n2c1 the results were AMA1 RON2 block -1%.
For CCc1ccc(CNCc2ccc(OCC(O)CN(C)Cc3ccccc3)cc2)nc1 (centres undefined) the results were Shiga inhibitor -14, Pf growth 96h inconclusive, AMA1 RON2 block 60%, HCV inhibitor 11µM*, Pf growth 48h inconclusive and Cycloheximide cs -2.
Screening O=C(COC(=O)CNS(=O)(=O)c1ccc2ccccc2c1)Nc1ccc2c(c1)OCO2 returned Shiga inhibitor -9, Pf growth 96h 28%, AMA1 RON2 block -9%[2.32 µM], HCV inhibitor 31%, Pf growth 48h 4% and Cycloheximide cs -3.
COc1ccccc1OCCSc1nc(N)cc(N)n1 was read as Shiga inhibitor active, Pf growth 96h 107%, AMA1 RON2 block -16%, HCV inhibitor -22%, Pf growth 48h 96% and Cycloheximide cs 22.
For COc1cc(C(=O)NC2CC(C)CC(C)(C)C2)cc(OC)c1OC (centres undefined) the results were AMA1 RON2 block 1%.
Screening Cc1ccc(CNC(=O)C(N=C2NS(=O)(=O)c3ccccc32)C(C)C)cc1 (centres undefined) returned Pf growth 96h -22%, AMA1 RON2 block -5%, HCV inhibitor -29% and Pf growth 48h 29%.
`COCCCNC(=O)c1c(N)n(-c2ccccc2)c2nc3ccccc3nc12` gave Shiga inhibitor -1, Pf growth 96h inconclusive, AMA1 RON2 block 85%, HCV inhibitor 13µM*, Pf growth 48h inconclusive and Cycloheximide cs 11.
For CC1C/C(=N/NC(=O)c2cccc(F)c2)c2ccc(O)cc2C1 (centres undefined) the results were Shiga inhibitor active, Pf growth 96h inconclusive, AMA1 RON2 block 15%, HCV inhibitor inconclusive, Pf growth 48h -18% and Cycloheximide cs 42*.
`O=C(Nc1ccccc1)c1cccn(Cc2ccccc2)c1=O` gave Shiga inhibitor 98*, Pf growth 96h 357%, AMA1 RON2 block -11%, HCV inhibitor 10µM*, Pf growth 48h 0% and Cycloheximide cs 34*.
COc1ccc(OCC#CCN2CCC(C)CC2)cc1 was read as Shiga inhibitor 30, Pf growth 96h inconclusive, AMA1 RON2 block -21%, HCV inhibitor 1%, Pf growth 48h 8% and Cycloheximide cs 8.
O=[N+]([O-])c1ccc(Nc2nc(N/N=C\c3ccc4c(c3)OCO4)nc(N3CCCCC3)n2)cc1 was read as Shiga inhibitor 7, Pf growth 96h 2.6µM*, AMA1 RON2 block 67%, HCV inhibitor inconclusive, Pf growth 48h 2.1µM* and Cycloheximide cs -4.
Screening Clc1cccc(Oc2ncc(CN3CCOCC3)s2)c1 returned Shiga inhibitor 25, Pf growth 96h 92%, AMA1 RON2 block -18%, HCV inhibitor 14%, Pf growth 48h 58% and Cycloheximide cs 20*.
For O=S(=O)(c1ccc(-c2csc(-c3cccnc3)n2)cc1)N1CCCC1 the results were Shiga inhibitor 2, Pf growth 96h -18%, AMA1 RON2 block 9%, HCV inhibitor -27%, Pf growth 48h inconclusive and Cycloheximide cs -2.

High-throughput results as filed in PubChem.
